# Experimental data: PubChem BioAssay
# Calls of active or inactive are those of the source.
# Key:
# [1] = tested on: Plasmodium falciparum Sir2 (PF13_0152, Sir2A); test: pfSir2 binders on small-molecule microarrays, primary screen, biochemical, small-molecule microarray, 635 nm fluorescence (AID 1098); settings: small-molecule microarray binding, fluorescence 635 nm; higher = more signal;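 further: score merges spot fluorescence intensity with its signal-to-noise ratio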
# [2] = small-molecule microarray binders of probe aDKK1, primary screen, biochemical, biotinylated probe, 635/667 nm fluorescence (AID 1099); settings: higher = more signal;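 further: score merges 667nm spot fluorescence with signal to noise across triplicate slides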
# [3] = small-molecule microarray binders of probe aCHRDL2, primary screen, biochemical, biotinylated probe, 635/667 nm fluorescence (AID 1100); settings: higher = more signal
# [4] = splicing luciferase reporter signal modulators, primary screen, spliceosome inhibition project, cell-based, HEK293, splice +/- reporter (AID 1101); settings: luminescence, 24 h, higher = more signal, called active from +8 up or from −8 down;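 further: HEK293 cells carrying a splicing-competent luciferase reporter gene; test concentration not given here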
# [5] = molecular target: Fibroblast growth factor 10 (Homo sapiens) (UniProt O15520); test: FGF10 binders on small-molecule microarrays, primary screen, biochemical, small-molecule microarray, 635 nm fluorescence (AID 1102); settings: FGF10 binding, fluorescence 635 nm, higher = more signal
# Fibroblast growth factor 10 (Homo sapiens), sequence (O15520 whole entry, looked up): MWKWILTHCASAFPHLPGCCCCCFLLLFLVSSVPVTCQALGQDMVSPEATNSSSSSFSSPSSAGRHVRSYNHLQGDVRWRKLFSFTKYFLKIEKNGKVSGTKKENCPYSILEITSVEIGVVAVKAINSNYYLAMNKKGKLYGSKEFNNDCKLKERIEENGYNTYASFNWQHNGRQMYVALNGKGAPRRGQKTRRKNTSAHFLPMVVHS
# [6] = tested on: glycogen synthase kinase-3 (GSK3A per assay name; protocol says GSK3B); test: GSK3 binders on small-molecule microarrays, primary screen, biochemical, small-molecule microarray, 635 nm fluorescence, GSK3A (AID 1103); settings: small-molecule microarray binding, fluorescence 635 nm; higher = more signal; further: the record names both GSK3A and GSK3B
# [7] = molecular target: Epidermal growth factor receptor (Homo sapiens) (UniProt P00533); test: EGFR binders on small-molecule microarrays, primary screen, biochemical, small-molecule microarray, 635 nm fluorescence (AID 1104); settings: EGFR binding, higher = more signal;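 further: score merges 667 nm emission intensity with spot signal to noise over triplicate slides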
# Epidermal growth factor receptor (Homo sapiens), sequence (P00533 whole entry, looked up): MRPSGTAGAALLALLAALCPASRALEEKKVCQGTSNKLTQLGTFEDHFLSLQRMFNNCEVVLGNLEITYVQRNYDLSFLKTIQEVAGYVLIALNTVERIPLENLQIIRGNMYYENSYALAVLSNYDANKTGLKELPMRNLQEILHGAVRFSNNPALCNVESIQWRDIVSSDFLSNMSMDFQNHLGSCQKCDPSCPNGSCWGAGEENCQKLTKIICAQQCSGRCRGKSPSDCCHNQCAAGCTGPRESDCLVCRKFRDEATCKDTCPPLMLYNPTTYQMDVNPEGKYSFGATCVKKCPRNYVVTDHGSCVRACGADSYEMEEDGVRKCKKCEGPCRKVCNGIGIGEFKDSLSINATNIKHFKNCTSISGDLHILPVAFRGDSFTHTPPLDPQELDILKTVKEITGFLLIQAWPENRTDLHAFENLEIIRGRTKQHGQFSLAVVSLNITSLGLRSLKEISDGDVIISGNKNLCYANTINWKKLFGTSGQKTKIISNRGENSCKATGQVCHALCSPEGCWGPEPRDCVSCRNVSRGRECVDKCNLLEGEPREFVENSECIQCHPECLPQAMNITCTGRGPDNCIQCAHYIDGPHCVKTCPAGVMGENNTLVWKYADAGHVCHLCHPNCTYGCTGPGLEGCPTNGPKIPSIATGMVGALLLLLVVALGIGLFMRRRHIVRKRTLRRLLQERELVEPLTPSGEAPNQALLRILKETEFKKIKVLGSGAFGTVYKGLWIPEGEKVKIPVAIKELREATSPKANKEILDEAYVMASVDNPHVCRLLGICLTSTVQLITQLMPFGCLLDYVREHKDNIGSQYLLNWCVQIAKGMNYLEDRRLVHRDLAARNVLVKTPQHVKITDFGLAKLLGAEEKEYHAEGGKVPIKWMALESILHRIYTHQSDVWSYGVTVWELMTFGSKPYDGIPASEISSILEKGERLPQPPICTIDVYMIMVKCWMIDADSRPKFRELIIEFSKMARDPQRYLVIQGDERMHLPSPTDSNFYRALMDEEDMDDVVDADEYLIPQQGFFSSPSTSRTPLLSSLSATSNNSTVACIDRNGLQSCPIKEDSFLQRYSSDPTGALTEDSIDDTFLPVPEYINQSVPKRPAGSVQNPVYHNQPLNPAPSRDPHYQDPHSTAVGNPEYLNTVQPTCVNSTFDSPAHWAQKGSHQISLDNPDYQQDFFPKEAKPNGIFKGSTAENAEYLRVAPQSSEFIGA
# [8] = molecular target: Follistatin-related protein 3 (Homo sapiens) (UniProt O95633); test: FSTL3 binders on small-molecule microarrays, primary screen, biochemical, small-molecule microarray, 635 nm fluorescence (AID 1105); settings: FSTL3 binding, higher = more signal;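 further: score merges emission near 667 nm and signal to noise per printed spot across three slides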
# Follistatin-related protein 3 (Homo sapiens), sequence (O95633 whole entry, looked up): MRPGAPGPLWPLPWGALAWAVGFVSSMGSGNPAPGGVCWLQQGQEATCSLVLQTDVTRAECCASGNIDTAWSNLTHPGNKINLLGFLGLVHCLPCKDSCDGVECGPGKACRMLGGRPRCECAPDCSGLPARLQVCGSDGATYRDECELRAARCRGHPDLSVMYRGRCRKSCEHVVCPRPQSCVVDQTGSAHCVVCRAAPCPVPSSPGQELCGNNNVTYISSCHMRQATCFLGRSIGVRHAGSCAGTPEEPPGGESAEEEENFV
# [9] = molecular target: Dickkopf-related protein 1 (Homo sapiens) (UniProt O94907); test: DKK1 binders on small-molecule microarrays, primary screen, biochemical, small-molecule microarray, 635 nm fluorescence scan (AID 1106); settings: DKK1 binding, higher = more signal;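 further: score merges emission near 667 nm with signal to noise over three replicate slides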
# Dickkopf-related protein 1 (Homo sapiens), sequence (O94907 whole entry, looked up): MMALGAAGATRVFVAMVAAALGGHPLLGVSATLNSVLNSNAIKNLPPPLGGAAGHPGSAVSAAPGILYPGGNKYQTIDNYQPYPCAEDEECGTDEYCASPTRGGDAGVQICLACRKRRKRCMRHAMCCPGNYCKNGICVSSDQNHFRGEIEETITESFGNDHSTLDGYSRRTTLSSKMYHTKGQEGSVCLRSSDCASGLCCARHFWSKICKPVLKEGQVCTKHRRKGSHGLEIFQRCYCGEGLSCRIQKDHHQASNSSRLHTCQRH
# [10] = tested on: Inhibin beta A chain (activin A); test: INHBA (activin A) binders on microarrays, primary screen, biochemical, small-molecule microarray, 635 nm fluorescence scan (AID 1107); settings: small-molecule microarray binding, higher = more signal;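 further: mouse activin A protein probed at 4.33 µg/mL on printed slides; score merges bound-protein fluorescence near 667 nm with spot signal-to-noise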
# [11] = tested on: Human papillomavirus type 1a protein E7 (residues 44-93); test: HPV1a E7 fragment binders on microarrays, primary screen, biochemical, small-molecule microarray, residues 44-93, 635 nm fluorescence (AID 1108); settings: small-molecule microarray binding, fluorescence 635 nm; higher = more signal;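 further: E7 fragment applied at 1 µg/mL in TBST for 1 h at 4 C; score combines spot fluorescence with its signal to noise ratio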
# [12] = modulators of HCV replicon luciferase signal, primary screen, HCV replication inhibitor project, Huh7 cells, luciferase reporter (AID 1109); settings: 48 h, higher = more signal;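 further: huh7 hepatoma cells harbouring a luciferase neomycin HCV replicon reporter; luciferase luminescence as measure of HCV replicon replication; test concentration not given here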
# [13] = molecular target: Left-right determination factor 2 (Homo sapiens) (UniProt O00292); test: LEFTY2 binders on small-molecule microarrays, primary screen, biochemical, small-molecule microarray, 635 nm fluorescence scan (AID 1110); settings: LEFTY2 binding, higher = more signal
# Left-right determination factor 2 (Homo sapiens), sequence (O00292 whole entry, looked up): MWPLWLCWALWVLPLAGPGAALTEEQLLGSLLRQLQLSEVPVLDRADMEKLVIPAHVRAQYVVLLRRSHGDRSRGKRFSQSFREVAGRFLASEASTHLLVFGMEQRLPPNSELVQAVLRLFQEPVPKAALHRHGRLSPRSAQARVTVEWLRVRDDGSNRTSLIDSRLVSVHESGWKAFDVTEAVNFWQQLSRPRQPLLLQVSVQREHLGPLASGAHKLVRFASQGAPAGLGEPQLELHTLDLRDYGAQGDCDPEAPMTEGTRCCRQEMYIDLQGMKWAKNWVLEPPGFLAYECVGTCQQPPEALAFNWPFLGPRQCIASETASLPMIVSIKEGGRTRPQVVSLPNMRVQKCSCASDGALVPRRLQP
# [14] = molecular target: Calmodulin-1 (Homo sapiens) (UniProt P0DP23); test: CALM1 binders on microarrays, EGTA buffer, profiling panel, biochemical, small-molecule microarray, Cy5-labelled CALM1 (AID 1111); settings: Cy5-CALM1 binding fluorescence, higher = more signal;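 further: labelled calmodulin applied in Tris saline Tween buffer holding calcium plus EGTA and DTT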
# [15] = molecular target: Calmodulin-1 (Homo sapiens) (UniProt P0DP23); test: calcium-bound CALM1 binders on microarrays, profiling panel, artefact control for SMM control-protein annotation, biochemical, small-molecule microarray, Cy5-labelled CALM1, plus calcium (AID 1112); settings: Cy5-CALM1 binding fluorescence, higher = more signal;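 further: score merges spot fluorescence with signal to noise from triplicate slides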
# [16] = small-molecule microarray binders of probe aWnt5a, primary screen, biochemical, biotinylated probe, 635/667 nm fluorescence (AID 1113); settings: higher = more signal;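 further: score merges 667 nm fluorescence intensity with signal-to-noise per printed feature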
# [17] = small-molecule microarray binders of probe aShh, primary screen, biochemical, biotinylated probe, 635/667 nm fluorescence (AID 1114); settings: higher = more signal;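 further: probe is biotin-labelled aShh protein from a stem cell growth factor screen; measures binding of labelled protein to compounds printed on the slide; score merges feature fluorescence at 667 nm with signal-to-noise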
# [18] = small-molecule microarray binders of probe aNog, primary screen, biochemical, biotinylated probe, 635/667 nm fluorescence (AID 1115); settings: higher = more signal;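 further: probe is biotinylated aNog protein used at 0.15 µg/mL for 1 h at 4 C; z-score combines 667 nm fluorescence of each spot with its signal to noise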
# [19] = molecular target: Torsin-1A-interacting protein 1 (Homo sapiens) (UniProt Q5JTV8); test: LAP1 binders from COS7 cell lysate, primary screen, small-molecule microarray, 635/667 nm fluorescence (AID 1116); settings: COS7-hLAP1 lysate binding, 635 nm fluorescence, higher = more signal
# Torsin-1A-interacting protein 1 (Homo sapiens), sequence (Q5JTV8 whole entry, looked up): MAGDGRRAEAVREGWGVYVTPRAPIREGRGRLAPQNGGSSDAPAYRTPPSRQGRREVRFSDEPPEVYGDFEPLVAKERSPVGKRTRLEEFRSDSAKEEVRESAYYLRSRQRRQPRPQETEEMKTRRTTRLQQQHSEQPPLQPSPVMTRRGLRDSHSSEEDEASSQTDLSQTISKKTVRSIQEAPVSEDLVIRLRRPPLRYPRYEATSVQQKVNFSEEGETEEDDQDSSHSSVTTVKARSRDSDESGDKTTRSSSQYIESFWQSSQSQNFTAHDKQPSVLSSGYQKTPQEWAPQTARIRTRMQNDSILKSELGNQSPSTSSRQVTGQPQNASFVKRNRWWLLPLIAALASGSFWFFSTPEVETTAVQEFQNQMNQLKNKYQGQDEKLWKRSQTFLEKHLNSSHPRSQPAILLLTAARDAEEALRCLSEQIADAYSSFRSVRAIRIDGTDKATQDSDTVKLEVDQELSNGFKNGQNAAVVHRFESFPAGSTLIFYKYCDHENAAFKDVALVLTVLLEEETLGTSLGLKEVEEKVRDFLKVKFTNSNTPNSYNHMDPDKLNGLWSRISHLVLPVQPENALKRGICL
# [20] = molecular target: Alpha-bungarotoxin (Bungarus multicinctus) (UniProt P60615); test: alpha-bungarotoxin binders on microarray, profiling panel, artefact control for SMM control protein annotation, biochemical, small-molecule microarray, Alexa647 label, 635/667 nm fluorescence (AID 1117); settings: alpha-BTX-A647 binding fluorescence, higher = more signal
# Alpha-bungarotoxin (Bungarus multicinctus), sequence (P60615 whole entry, looked up): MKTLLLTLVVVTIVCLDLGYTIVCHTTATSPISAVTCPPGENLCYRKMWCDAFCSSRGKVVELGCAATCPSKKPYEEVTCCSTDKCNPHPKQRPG
Structure (SMILES),composite z-score [1],composite z-score [2],composite z-score [3],z-score [4],composite z-score [5],composite z-score [6],composite z-score [7],composite z-score [8],composite z-score [9],composite z-score [10],composite z-score [11],z-score [12],composite z-score [13],composite z-score [14],composite z-score [15],composite z-score [16],composite z-score [17],composite z-score [18],composite z-score [19],composite z-score [20]
CCOC(=O)C[C@H]1[C@H](OC(=O)Cc2ccc3c(c2)OCO3)[C@@H](NC(=O)CC(C)C)c2cc(OCCCO)ccc2N1C(=O)c1ccccc1,0.899,-0.095,-0.533,-1.6 (inactive),0.723,0.263,0.369,0.321,0.451,0.643,0.338,0.0689,0.371,-0.278,-0.215,-0.0478,0.081,0.161,0.662,0.111
Cc1ccc(N2C(=O)c3ccccc3[C@](C)(C(=O)O)[C@@H]2c2ccc(CO)cc2)nc1,-0.445,-0.322,0.365,0.763 (inactive),-0.883,-1.45,-2.18,-1.21,-0.967,-0.292,-2.5,0.0767,-1.64,0.202,0.823,-0.304,0.608,-0.459,-0.415,-0.666
CCc1cccc(NC(=O)O[C@H]2[C@H](OC(=O)Nc3ccccc3)[C@@H](OC(=O)Nc3ccccc3)[C@@H](OC)O[C@@H]2CO)c1,1.35,0.169,0.37,-0.0187 (inactive),1.54,1.07,0.0832,1.41,0.319,0.451,1.51,-3.51,0.273,1.19,-0.291,0.0267,0.19,1.34,2.41,1.2
CCOC(=O)C[C@H]1[C@H](OC(=O)c2cc3ccccc3oc2=O)[C@@H](NC(=O)C2CCCCC2)c2cc(OCCCO)ccc2N1C(=O)c1ccc2ccccc2n1,0.631,-0.245,-0.273,-0.34 (inactive),0.68,0.413,0.258,1.08,0.493,0.304,1.03,-0.26,0.4,0.242,-0.137,-0.0721,0.225,-0.188,0.767,0.131
O=C1O[C@H](c2ccccc2)[C@H](c2ccccc2)N2[C@H]1[C@@H](C(=O)Nc1nc3ccccc3s1)[C@]1(C(=O)Nc3ccc(C#CC4(O)CCCCCC4)cc31)[C@H]2c1ccc(O)cc1,1.53,0.0991,-0.0778,-0.493 (inactive),1.13,1.27,0.556,0.976,0.413,0.357,1.38,-0.733,0.596,1.94,0.597,-0.0125,-0.203,-0.387,1.58,2.17
Cc1ccc(S[C@]2(C(=O)NC3CC3)CC(=O)N(Cc3cc(C(F)(F)F)cc(C(F)(F)F)c3)[C@@H]2c2ccc(CO)cc2)cc1,0.259,-0.212,0.0275,0.434 (inactive),0.295,0.57,0.196,0.811,0.245,0.709,0.892,-1.17,0.267,-0.125,-0.493,-0.175,-0.174,-0.491,-0.0118,0.296
COc1ccc(-c2ccccc2[C@@H]2N[C@H](C(=O)O)CC[C@H]2C)cc1,0.0888,-0.267,-0.519,-1.21 (inactive),0.262,0.387,0.418,0.336,0.526,0.135,0.404,-0.388,0.594,-0.27,-0.699,-0.0222,0.138,0.432,0.583,0.288
COc1ccc(CCN2C(=O)[C@@]3(c4ccc([N+](=O)[O-])cc4)CC(=O)N(CC45CC6CC(CC(C6)C4)C5)[C@@H]3c3ccc(CO)cc32)cc1,1.42,0.463,0.761,-0.604 (inactive),-0.212,0.592,-0.645,-0.203,-0.369,0.718,-0.047,-0.673,0.16,0.207,-0.474,-0.0101,-0.181,-0.476,0.352,0.119
Cc1ccc(S[C@]2(C(=O)NCCCN(C)C)CC(=O)N(C3CCCCC3)[C@@H]2c2ccc(CO)cc2I)cc1,-0.939,0.956,1.14,-1.31 (inactive),-0.582,0.219,-1,-0.593,-0.256,1.14,-1.32,-3.67,-0.848,-0.454,0.49,-0.0455,0.173,0.134,0.123,-0.693
O=C(NCC(O)CO)[C@]1(Cc2ccccc2)N=C(c2ccc(OCCCO)cc2)O[C@@H]1c1ccccc1 (stereo not given in full),1.51,1,0.955,-1.47 (inactive),-0.23,-0.0255,-1.25,-0.376,-0.197,0.148,0.679,-0.378,-1.48,2.61,1.31,0.225,-0.0642,1.68,2.64,2.27
N#Cc1ccc(NN2C(C(O)CCc3ccccc3)C=CC3C(=O)N(c4ccccc4)C(=O)C32)cc1 (stereo not given),0.712,1.18,1.11,-0.474 (inactive),0.25,0.767,-0.164,0.228,0.0048,1.02,-0.317,-0.123,-0.111,1.59,0.0484,0.0785,0.108,-0.428,2.95,0.969
